Measurements published in ChEMBL document CHEMBL1201862, “PubChem BioAssay data set” (2004).
Out of some 400,000 compounds screened, about 2,100 (0.53%) were called active. Roughly 14% stayed inconclusive and do not appear here. No rule for the calls is given here. The full list was thinned out, with actives kept by preference.

Molecular target: Ataxin-2 (Homo sapiens) (UniProt Q99700)
Experiment: qHTS for Inhibitors of ATXN expression.
Format: functional

Sequence of Ataxin-2 (Homo sapiens) (Q99700 whole entry): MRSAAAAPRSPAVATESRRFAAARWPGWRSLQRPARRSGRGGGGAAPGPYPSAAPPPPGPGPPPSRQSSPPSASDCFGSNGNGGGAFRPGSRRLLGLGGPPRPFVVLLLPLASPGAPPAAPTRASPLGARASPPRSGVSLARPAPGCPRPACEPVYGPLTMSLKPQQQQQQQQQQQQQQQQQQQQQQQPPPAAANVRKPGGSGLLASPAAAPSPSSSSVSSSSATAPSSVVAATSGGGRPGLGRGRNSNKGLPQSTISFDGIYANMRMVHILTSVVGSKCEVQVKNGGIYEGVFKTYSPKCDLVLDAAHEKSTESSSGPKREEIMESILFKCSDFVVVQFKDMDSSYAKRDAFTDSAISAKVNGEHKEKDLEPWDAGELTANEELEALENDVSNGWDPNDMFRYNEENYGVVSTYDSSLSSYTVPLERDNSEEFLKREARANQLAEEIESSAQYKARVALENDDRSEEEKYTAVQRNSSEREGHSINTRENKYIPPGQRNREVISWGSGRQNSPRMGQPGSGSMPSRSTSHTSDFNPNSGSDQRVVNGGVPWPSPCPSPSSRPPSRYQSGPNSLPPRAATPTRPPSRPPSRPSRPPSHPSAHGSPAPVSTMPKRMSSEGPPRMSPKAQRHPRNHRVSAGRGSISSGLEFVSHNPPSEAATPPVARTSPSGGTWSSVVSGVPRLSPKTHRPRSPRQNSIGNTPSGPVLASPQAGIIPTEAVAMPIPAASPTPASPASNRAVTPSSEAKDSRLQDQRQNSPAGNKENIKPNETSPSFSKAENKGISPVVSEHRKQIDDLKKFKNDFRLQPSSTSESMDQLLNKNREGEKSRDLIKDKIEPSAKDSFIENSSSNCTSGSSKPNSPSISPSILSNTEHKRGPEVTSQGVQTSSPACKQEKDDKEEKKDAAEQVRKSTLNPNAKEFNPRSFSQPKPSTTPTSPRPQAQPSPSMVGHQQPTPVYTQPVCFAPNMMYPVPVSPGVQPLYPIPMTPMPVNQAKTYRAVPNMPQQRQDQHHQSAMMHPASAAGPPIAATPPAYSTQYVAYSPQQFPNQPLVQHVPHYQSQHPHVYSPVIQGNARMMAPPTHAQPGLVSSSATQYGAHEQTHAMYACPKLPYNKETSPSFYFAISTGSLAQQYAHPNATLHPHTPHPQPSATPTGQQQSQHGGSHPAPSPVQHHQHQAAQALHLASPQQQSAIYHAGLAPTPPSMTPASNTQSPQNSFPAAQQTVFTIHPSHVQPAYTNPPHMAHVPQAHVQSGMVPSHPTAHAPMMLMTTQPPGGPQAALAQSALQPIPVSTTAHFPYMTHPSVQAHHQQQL

Row | SMILES | Potency
1 | COc1ccc(Cl)cc1NC(=O)COC(=O)c1ccc(C)o1 | inactive
2 | CC(=O)Nc1cc(OC(C)=O)c2nonc2c1OC(C)=O | 39.8 µM (active)
3 | CC(=O)Nc1ccc(S(=O)(=O)NCCc2cn3nc(C)c(C)nc3n2)cc1 | inactive
4 | CCn1c2ccccc2c(=O)c2ccccc21 | inactive
5 | O=C1C=CC(=O)N1c1ccc(N2CCCCC2)cc1 | 39.8 µM (active)
6 | COc1ccc(-c2cc(C(F)F)n3ncc(C(=O)Nc4cc(C)on4)c3n2)cc1 | inactive
7 | CCCCn1c(=O)[nH]c2nc3cc(NC(C)=O)ccc3nc2c1=O | inactive
8 | O=C(c1ccc(F)cc1)C(CN1CCOCC1)c1ccccc1 (stereo unspecified) | 25.1 µM (active)
9 | COC(=O)COc1cccc2c(=O)n(CC(=O)N3CCCCC3)ccc12 | inactive
10 | COC(=O)c1ccc(-c2sc3nc(N4CCOCC4)c4c(c3c2N)CCCC4)o1 | inactive
11 | N#Cc1cc2c(=O)n3ccccc3nc2n(-c2ccccc2Cl)c1=O | inactive
12 | O=C(Nc1ccc(F)cc1)c1ccc2nc(O)c(O)nc2c1 | inactive
13 | COc1ccc(C(=O)c2oc3ccc(OC)cc3c2NC(C)=O)cc1 | inactive
14 | Cc1c(-c2ccccc2)c(=O)oc2cc(O)ccc12 | inactive
15 | CCCCCCn1c(SCCOC)nc2c1c(=O)[nH]c(=O)n2C | inactive
16 | FC(F)(F)c1nnc(-c2ccccc2)nc1Sc1ccccc1 | 39.8 µM (active)
17 | COCC(C)n1c(SCc2ccc(C(=O)OC)cc2)nc2ccccc2c1=O (stereo unspecified) | inactive
18 | COC(=O)c1cc(=O)n(Cc2ccco2)/c(=N/c2ccc(F)c(Cl)c2)s1 | 3.16 µM (active)
19 | Cc1nc2sc(C(=O)c3ccccc3)c(N)c2c(C)c1C | inactive
20 | O=C(COC(=O)c1cncc(Br)c1)NCc1cccs1 | inactive
21 | Cc1cc(C)c(OCCCCNCc2ccccc2)c(Cl)c1 | 39.8 µM (active)
22 | CC(O)CNc1nc(NCc2ccccc2)c2cnn(C)c2n1 (stereo unspecified) | inactive

Row | SMILES | Potency
23 | N=C(NOC(=O)c1ccc2ccccc2c1)c1ccccc1Cl | 39.8 µM (active)
24 | COCCNC(=O)Nc1ccc2nc(-c3ccco3)c(-c3ccco3)nc2c1 | inactive
25 | O=[N+]([O-])c1ccc(Sc2ccncn2)c([N+](=O)[O-])c1 | 8.91 µM (active)
26 | Cc1ccc(-c2cc(C(=O)NCC3(N(C)C)CCCCC3)c3ccccc3n2)o1 | inactive
27 | COc1ccc(OC)c(Nc2nc(-c3ccccc3O)nc3ccccc23)c1 | inactive
28 | Cc1c(Cc2ccccc2)sc(/N=C/c2ccc3ccccc3c2)c1C(N)=O | inactive
29 | CC(Oc1ccccc1Cl)C(=O)N(Cc1cccs1)C1CCS(=O)(=O)C1 (stereo unspecified) | inactive
30 | COc1ccc(Cl)cc1-c1n[nH]c(SCC(=O)NC2CC2)n1 | inactive
31 | CCOC(=O)c1c(C)[nH]c2c1-c1ccccc1C(=O)C2=O | 2.82 µM (active)
32 | CCCCN(C)CC(O)Cn1cc(/C=C/C(=O)c2ccc(Br)cc2)c2ccccc21 (stereo unspecified) | inactive
33 | CCOc1cccc(/C=N/NC(=O)CC2C(=O)NN=C2C)c1O (stereo unspecified) | inactive
34 | CC(=O)c1c(C)[nH]c(C(=O)COC(=O)COc2ccccc2F)c1C | inactive
35 | Cc1ccc(C23OCCN2CCn2nc4ccccc4c23)cc1 (stereo unspecified) | inactive
36 | CCN(CC)S(=O)(=O)c1ccc(N2CCCC2)c(NC(=O)Cc2cc(OC)c(OC)c(OC)c2)c1 | inactive
37 | O=C(Nc1nc2c(s1)CN(Cc1ccccc1)CC2)c1c(F)cccc1F | inactive
38 | CCOc1ccc2nc3sc(C(=O)N4CCOCC4)c(N)c3cc2c1 | inactive
39 | CCNc1nc(N)c(C(=O)C23CC4CC(CC(C4)C2)C3)s1 | inactive
40 | COc1ccccc1N1C(=O)C2C(C(=O)c3ccccc3)=NN(c3ccccc3OC)C2C1=O (stereo unspecified) | inactive
41 | O=C1c2cccnc2C(=O)N1Cc1ccc(F)cc1S(=O)(=O)NCc1ccco1 | inactive
42 | CCOC(=O)c1sc(-c2ccc(C(F)(F)F)cc2)nc1O | inactive
43 | COc1ccc2oc(=O)c(C(=O)NC3CCCCCC3)cc2c1 | inactive
44 | CC[C@@H]1C(c2cccc(Cl)c2)=NN(c2ccc(Br)cc2)[C@H]1C(=O)N1CCOC1=O | inactive

Row | SMILES | Potency
45 | C[n+]1c(/C=C/c2ccc(O)cc2)ccc2ccccc21 | 26.7 µM (active)
46 | Cc1ccc(S(=O)(=O)NC(C(=O)Oc2ccc3c(C)c(Cl)c(=O)oc3c2)c2ccccc2)cc1 (stereo unspecified) | inactive
47 | COc1ccc(C(=O)CC(SCC(NC(C)=O)C(=O)O)c2ccc(Cl)cc2)cc1OC (stereo unspecified) | 31.6 µM (active)
48 | Cc1cccn2c(=O)c3cc(C(=O)NC4CCCCCC4)sc3nc12 | inactive
49 | [N-]=[N+]=CC(=O)CNC(=O)[C@@H](Cc1ccccc1)N1C(=O)c2ccccc2C1=O | 20 µM (active)
50 | O=C(Oc1cc2oc(=O)c3c(c2cc1Cl)CCCC3)c1cccs1 | inactive
51 | CCS(=O)(=O)c1nc(S(=O)(=O)c2ccc(Cl)cc2)c(N2CCN(CCO)CC2)s1 | inactive
52 | COc1cc(/C=C2/NC(=O)N(Cc3ccccc3F)C2=O)ccc1O | inactive
53 | Cc1ccc2nc(-c3ccncc3)c(NC3CCCCC3)n2c1 | inactive
54 | COc1ccc(NC(=O)c2c(NC(=O)CCC(=O)O)sc3c2CCCCC3)cc1 | inactive
55 | Cc1cc(Br)ccc1SCC(=O)OC/C(O)=C(\C#N)c1nc2ccccc2[nH]1 | 11.2 µM (active)
56 | C[C@H]1CN([C@@H](C)CO)C(=O)Cc2cc(NC(=O)C3CC3)ccc2O[C@H]1CN(C)Cc1ccc(Oc2ccccc2)cc1 | 25.1 µM (active)
57 | Cc1nn(C(=O)CCCC(=O)NCc2ccccc2)c2ccccc12 | inactive
58 | COc1ccc(C(=O)/C=C/c2ccc(N(C)C)cc2)c(OC)c1 | inactive
59 | COc1ccc(Cn2c(C(=O)O)c(CNCc3ccc(C)o3)c3ccc(C)cc32)cc1 | 17.8 µM (active)
60 | C=CCC[C@@H](Cc1ccc(F)cc1)C(=O)OC[C@@H]1CCCN1C(=O)[C@H](CC=C)CC(=O)N[C@H](CO)Cc1ccccc1 | 35.5 µM (active)
61 | N#CC(C#N)=c1ccc2c(c1)NC1(CCCCC1)N=2 | 12.6 µM (active)
62 | O=[N+]([O-])c1ccc(S(=O)(=O)NCCc2cn3ccccc3n2)cc1 | inactive
63 | CN(C)CCNC(=O)c1cccc(-c2cnc3c(NC=O)cc(-c4cccc(F)c4)cn23)c1 | 31.6 µM (active)
64 | CCc1sc(NC(=O)CN2CCC(C(N)=O)CC2)nc1-c1ccccc1 | inactive
65 | COc1ccc(C(=O)NN=C2CCCC2)cc1 | inactive
66 | CCOC(=O)c1c(C)[nH]c(C)c1C(=O)COC(=O)c1ccc([N+](=O)[O-])s1 | inactive

Row | SMILES | Potency
67 | C=CCC[C@@H](Cc1ccc(F)cc1)C(=O)OC[C@@H]1CCCN1C(=O)[C@@H](CC=C)CC(=O)N[C@@H](CO)Cc1ccccc1 | 28.2 µM (active)
68 | NC(Cc1ccc([N+](=O)[O-])cc1)=NOC(=O)c1cccc(Br)c1 | inactive
69 | O=C(O)c1cc(N/N=C/C=C/c2ccccc2)ccc1Cl | inactive
70 | Cc1noc2ncnc(N3CCCC(C(=O)Nc4cccc(C(F)(F)F)c4)C3)c12 (stereo unspecified) | 31.6 µM (active)
71 | O=C(C[n+]1ccccc1)NN=Cc1cc(Br)cc(Br)c1O | inactive
72 | CCOc1ccc2c(c1)/C(=C(\C(Cl)=C(Cl)Cl)[N+](=O)[O-])N2 | inactive
73 | Nc1nc(CCl)nc(Nc2ccccc2)n1 | 28.2 µM (active)
74 | Cc1ccc(/C=C/C(=O)c2ccc(N3CCOCC3)cc2)s1 | inactive
75 | Cc1c(C)c(C)c(C(=O)C2CCN(c3ccc([N+](=O)[O-])cn3)CC2)c(C)c1C | inactive
76 | CCOC(=O)c1cc2c(=O)n3ccccc3nc2n(Cc2ccco2)/c1=N\C(=O)c1ccc(F)cc1 | inactive
77 | Nc1c2ccccc2nc2ccccc12 | inactive
78 | CCOc1cc(/C=N/NC(=O)Nc2ccccc2)ccc1O | inactive
79 | CCSc1nnc(NC(=O)c2ccc3ccccc3n2)s1 | 35.5 µM (active)
80 | Cc1cccn2c(=O)c3cc(C#N)/c(=N\C(=O)c4ccccc4)n(Cc4ccco4)c3nc12 | inactive
81 | CC(C)CN(CC(C)C)S(=O)(=O)c1ccc(C(=O)Nc2sc3c(c2C(N)=O)CCN(C(C)C)C3)cc1 | inactive
82 | CCc1ccc2oc(-c3ccc(OC)cc3)cc(=Nc3cccc(C(=O)O)c3)c2c1 | inactive
83 | CCOc1ccccc1NC(=O)c1c(NC(=O)Cc2ccc(OC)cc2)sc2c1CCC2 | 25.1 µM (active)
84 | CC/N=c1\scc(-c2ccc(F)cc2)n1/N=C/c1ccccn1 | inactive
85 | COc1cccc(NC(=O)Cn2cc(C(=O)C3CCCCC3)c3ccccc32)c1 | 39.8 µM (active)
86 | COc1cccc(-n2cnnc2SCC(=O)NC2CC2)c1 | inactive
87 | Cc1sc(NC(=O)/C=C/c2ccco2)c(C(=O)OC(C)C)c1C | inactive
88 | CC1(C)Cc2c(sc3nc(SCC(=O)O)nc(N)c23)CO1 | inactive

Row | SMILES | Potency
89 | CCOc1ccc(CNc2nc3ccccc3n2C)cc1 | inactive
90 | SC1=NCN(Cc2ccco2)CN1 | inactive
91 | O=C(Cn1ncc(Cl)c(Cl)c1=O)NCC1CCCCC1 | 31.6 µM (active)
92 | CC(=O)c1cc2ccc(O)cc2oc1=O | inactive
93 | COc1ccc(C2CC(c3ccc4ccccc4c3)=NN2C(=O)CNC2CCCCC2)cc1 (stereo unspecified) | 39.8 µM (active)
94 | CC1CN(C(=O)c2cc3c(=O)n4ccccc4nc3n2C)CC(C)O1 (stereo unspecified) | inactive
95 | CC(C)OC(=O)c1sc2nc(-c3ccccc3)ccc2c1N | inactive
96 | N#C/C(=C(/O)COC(=O)CCCNC(=O)c1ccc(Cl)cc1)c1nc2ccccc2[nH]1 | 25.1 µM (active)
97 | O=C(NC(=S)Nc1ccc(N2CCCC2)cc1)c1ccc(F)cc1 | inactive
98 | COc1ccccc1Sc1ccccc1/C=N/NC(N)=O | 39.8 µM (active)
99 | CCN(CC)c1ccc(/C=C(\C#N)C(=O)NCc2ccccc2)cc1 | inactive
100 | COC(=O)Cc1c(C)c2cc3c(c(C)c2oc1=O)OCN(CCc1ccccc1F)C3 | inactive
101 | CC[C@@H](C)[C@H](CN[C@H](CNC)C(C)C)NC[C@@H](C)c1ccc(CC(C)C)cc1 | 22.4 µM (active)
102 | CCOc1ccc(N2CC(c3nc4ccccc4n3CCCOc3ccccc3)CC2=O)cc1 (stereo unspecified) | 22.4 µM (active)
103 | O=S1(=O)C=C(Sc2nnc(-c3ccccc3)o2)c2ccccc21 | 11.2 µM (active)
104 | Cc1ccc(CN2C(=O)CCC2C(=O)N2CCN(c3ccccc3)CC2)cc1 (stereo unspecified) | inactive
105 | COc1ccc(CN(C(=O)c2snc(C(N)=O)c2N)C(C)C(=O)NCc2ccc(F)cc2)cc1 (stereo unspecified) | inactive
106 | C/C(=N\NC(=O)c1cc2ccccc2cc1O)c1cccs1 | inactive
